Assay results reported in the supplement of paper PMC3334620.
Over roughly 33,000 sequences, “E-score (-0.5 to 0.5)” has its median near -0.056; the highest 2% begin near 0.38. This excerpt belongs to a sample that is enriched for the highest values.

Biological target: Stb4 (UniProt P50104)
Experiment: PBM E-score (8-mer binding enrichment) (E-score (-0.5 to 0.5)); higher = stronger / more preferred TF binding
Conditions: protein concentration: 200 nM; construct: GST-DNA-binding domain
Experimental: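 Universal 'all 10-mer' protein binding microarrays (Agilent AMADID 015681) probed with GST-tagged S. cerevisiae TFs (full-length or DBD) made by in vitro transcription/translation (PURExpress), about 100-200 nM. Bound TF was detected with fluorescent anti-GST. Each ungapped 8-mer (which stands for itself and its reverse complement) is scored by the PBM enrichment score (E-score), a modified Wilcoxon-Mann-Whitney statistic from -0.5 to +0.5, computed with the Universal PBM Analysis Suite. Scale: above 0.35 generally sequence-specific binding.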

Sequence of UniProt P50104 (P50104 whole entry): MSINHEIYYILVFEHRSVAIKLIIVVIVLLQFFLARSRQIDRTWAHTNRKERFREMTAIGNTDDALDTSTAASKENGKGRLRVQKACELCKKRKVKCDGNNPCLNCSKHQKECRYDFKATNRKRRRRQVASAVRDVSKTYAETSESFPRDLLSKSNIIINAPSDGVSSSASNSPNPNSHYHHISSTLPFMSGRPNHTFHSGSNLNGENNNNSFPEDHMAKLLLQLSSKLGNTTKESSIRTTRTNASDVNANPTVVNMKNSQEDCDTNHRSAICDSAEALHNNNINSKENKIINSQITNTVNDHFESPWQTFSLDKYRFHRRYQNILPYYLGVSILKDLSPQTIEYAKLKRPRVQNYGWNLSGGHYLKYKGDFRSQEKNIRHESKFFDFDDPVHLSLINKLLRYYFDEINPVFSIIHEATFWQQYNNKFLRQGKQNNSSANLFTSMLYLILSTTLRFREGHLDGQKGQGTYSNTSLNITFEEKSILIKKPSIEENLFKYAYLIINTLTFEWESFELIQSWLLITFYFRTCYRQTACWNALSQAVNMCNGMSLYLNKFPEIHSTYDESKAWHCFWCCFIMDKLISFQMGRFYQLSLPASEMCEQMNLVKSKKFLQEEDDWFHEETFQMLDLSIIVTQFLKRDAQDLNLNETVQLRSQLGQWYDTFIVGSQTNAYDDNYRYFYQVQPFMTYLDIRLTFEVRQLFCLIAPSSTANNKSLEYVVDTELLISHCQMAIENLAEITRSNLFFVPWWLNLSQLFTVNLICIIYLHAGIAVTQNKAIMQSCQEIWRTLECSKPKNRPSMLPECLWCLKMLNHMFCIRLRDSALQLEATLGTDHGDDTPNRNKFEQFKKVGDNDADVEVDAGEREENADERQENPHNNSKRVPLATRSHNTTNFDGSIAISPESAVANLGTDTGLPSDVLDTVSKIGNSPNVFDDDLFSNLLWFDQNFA

Row | Sequence | PBM E-score
1 | GGTCCGAA | 0.416
2 | ACCCGCGT | 0.188
3 | ATCTCGGC | 0.442
4 | GTCGTGAA | -0.19
5 | ATTCCGTG | 0.363
6 | GATAGCGA | -0.0238
7 | AGCCCGGA | 0.361
8 | AGTCCGGA | 0.332
9 | AGAGCCTG | -0.237
10 | CCCCCGAC | 0.175
11 | CGTCGGAA | 0.452
12 | CCGAAACC | 0.395
13 | CTTCCGCC | 0.297
14 | AACGAATG | -0.142
15 | CGCCGGAG | 0.168
16 | ACGGACGC | -0.0449
17 | CTTGCAGC | -0.153
18 | ATACGGAA | 0.36
19 | CTCTACTC | -0.106
20 | CCGGAAGG | 0.392
21 | CTCCCAAG | -0.114
22 | CATTTTGA | -0.162
23 | CACCTACG | 0.0326
24 | GAGGAGGC | -0.196
25 | GCCGAGCA | 0.357

Row | Sequence | PBM E-score
26 | CATTTCCG | 0.421
27 | ATATCGGA | 0.383
28 | ACTATACG | 0.00583
29 | AGTCTAAC | -0.163
30 | GATTCCCA | -0.109
31 | ATGATCCA | -0.032
32 | CCTCCGGC | 0.295
33 | CCGCCGCA | 0.0672
34 | GGCCGAAC | 0.313
35 | AAGGGCAA | 0.158
36 | ATTGATCG | 0.0261
37 | AGACAGCA | -0.0333
38 | CCCGGAGA | 0.318
39 | GATCGGGC | 0.22
40 | ATCGGCCG | 0.305
41 | GTCCGAGA | 0.378
42 | CCTAACAA | -0.248
43 | ACTAAGCG | -0.0604
44 | ACCTCGAG | -0.0838
45 | GCTTCGCA | -0.173
46 | GACAAAAC | -0.0388
47 | ACCCGGAG | 0.373
48 | CTCGGTGC | 0.244
49 | ATACATGA | -0.212
50 | CGGAAGAA | 0.406

Row | Sequence | PBM E-score
51 | CGCGGAAA | 0.316
52 | CGAGTCTC | 0.0605
53 | GATCCGAC | 0.434
54 | CCCCATCA | -0.137
55 | CCGGGTAA | 0.418
56 | ACGGATCC | 0.352
57 | CTTCGGCA | 0.443
58 | ACCGGACG | 0.146
59 | ACTGGTAG | -0.226
60 | ACGGAAGG | 0.313
61 | ATCGGGAG | 0.367
62 | AAACCCGA | 0.403
63 | CCGAAACA | 0.364
64 | AGCCCCTA | -0.139
65 | CTTCGAAA | -0.2
66 | CTACCGAA | 0.365
67 | GCCCGGAC | 0.229
68 | ATCGGATA | 0.467
69 | GTTCCGGA | 0.435
70 | GTCTATTA | -0.00563
71 | CCGCCAAG | -0.059
72 | AGATATGA | -0.0877
73 | GCGGGAAA | 0.306
74 | AAGAGGTG | -0.0351
75 | CCGAAAGG | 0.363

Row | Sequence | PBM E-score
76 | CGAACCGC | 0.0494
77 | CATATCCA | -0.178
78 | GCGCGGAA | 0.338
79 | AATACCCG | 0.431
80 | ATCCCGAA | 0.432
81 | CCTATCCA | -0.196
82 | CCTTTGTC | -0.141
83 | CCCGTCGA | 0.102
84 | TAGCCAAA | 0.0424
85 | ATAACCGG | 0.281
86 | TACTCGGA | 0.409
87 | TAGTTTGA | -0.121
88 | CGCGGCCG | 0.136
89 | ACCTGCAC | -0.0938
90 | AGTCTCGC | -0.0759
91 | CATCCTAA | -0.079
92 | CGATCAAA | 0.0532
93 | CTCCGCGC | 0.168
94 | GACCCCGA | 0.288
95 | AGCCGAGA | 0.436
96 | GTGCCAAA | -0.0603
97 | ACGTTCCT | -0.168
98 | AGGCTAAA | -0.163
99 | ACGACGGA | 0.22
100 | ATCTTAAG | -0.187

Row | Sequence | PBM E-score
101 | AAATTCCA | -0.0536
102 | ACCGAGCT | 0.365
103 | ATCCGAGC | 0.478
104 | CGTCCTGA | -0.249
105 | AGTTCACA | -0.153
106 | AGAAGTGC | -0.122
107 | CTTCTTTA | -0.0675
108 | CGGATCCC | 0.38
109 | CGTTTATA | -0.0024
110 | AGCCGATG | 0.321
111 | GCGGATCC | 0.301
112 | GGGTCTAA | -0.0158
113 | CGGGAACA | 0.374
114 | ACGGGGGG | -0.228
115 | CTCGGCTA | 0.472
116 | ACGGCAGA | 0.156
117 | ACTACTTG | -0.195
118 | GATACCGA | 0.291
119 | AAACTGTG | -0.12
120 | AAGTTCGC | -0.187
121 | AAGGGGTC | -0.176
122 | GTCGGCAA | 0.368
123 | TGTAAGAA | 0.101
124 | CTCCCGGA | 0.329
125 | CCGGGAAC | 0.381

Row | Sequence | PBM E-score
126 | AATGACGC | -0.238
127 | GACTCGCA | -0.0572
128 | CAAAGCAA | -0.0355
129 | GGTCCGGA | 0.34
130 | ATTCACAA | -0.0973
131 | ATGCCTTC | -0.0568
132 | CATCGGAA | 0.435
133 | ATTGCCGA | 0.451
134 | CATCGGTA | 0.345
135 | ATGTGCCC | -0.048
136 | ATCGGCTG | 0.328
137 | GGCGCCGA | 0.317
138 | CAGGAAGG | -0.208
139 | CTGTGGGA | -0.145
140 | ATGTAAAG | -0.162
141 | CCGAGGCC | 0.436
142 | AGTTCGTA | 0.0255
143 | AATCAGGC | -0.174
144 | CGGAACCG | 0.407
145 | CGGGTAAC | 0.393
146 | AATCCGAA | 0.42
147 | CGTTCCTA | -0.00632
148 | CGCGGAAC | 0.395
149 | ACACCCGA | 0.445
150 | ATAAGCGA | 0.0555

Row | Sequence | PBM E-score
151 | GTTCCCCA | -0.244
152 | GCGCAAAC | -0.0362
153 | ACATAATA | -0.153
154 | ATGATTTC | 0.0687
155 | AGGCTAGC | -0.217
156 | GAACGGAA | 0.346
157 | GTGTCGCA | -0.0287
158 | ATTGACCC | 0.0534
159 | GTTTAGAA | -0.0425
160 | ATCATCCG | 0.414
161 | GCGCCGAC | 0.195
162 | CACGGCAG | 0.137
163 | CATGCCGA | 0.353
164 | TATTCCCA | 0.0571
165 | CACGGGTA | 0.333
166 | ACTGTCTG | -0.0825
167 | TACCCGGA | 0.415
168 | AACATCCT | -0.0622
169 | CAAATCCC | 0.141
170 | CTGAGATC | -0.0537
171 | GACCGAGA | 0.339
172 | AGATTCCC | 0.127
173 | AGGCTCGC | -0.00633
174 | TCATCCGA | 0.473
175 | AACGGATA | 0.439
